# Results filed as inconclusive are left out. The source made the active and inactive calls. The call rests on the fitted dose curve.
# Target: Peroxisome proliferator-activated receptor delta (Homo sapiens) (UniProt Q03181)
# Test: qHTS assay to identify small molecule agonists of the peroxisome proliferator-activated receptor delta (PPARd) signaling pathway (AID 743212);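 further: HEK293H cells with PPARd UAS beta-lactamase reporter GeneBLAzer system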
# Conditions: HEK293H PPARd-UAS-bla, beta-lactamase FRET ratio, 17 h; series mostly up to 62.6 µM
# In short: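 A PPARd-bla HEK293H line with beta-lactamase under an Upstream Activator Sequence is treated with compounds at 37 C. Substrate loading for 2 h at room temperature precedes the fluorescence measurement.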
# Sequence of Peroxisome proliferator-activated receptor delta (Homo sapiens) (Q03181 whole entry, looked up): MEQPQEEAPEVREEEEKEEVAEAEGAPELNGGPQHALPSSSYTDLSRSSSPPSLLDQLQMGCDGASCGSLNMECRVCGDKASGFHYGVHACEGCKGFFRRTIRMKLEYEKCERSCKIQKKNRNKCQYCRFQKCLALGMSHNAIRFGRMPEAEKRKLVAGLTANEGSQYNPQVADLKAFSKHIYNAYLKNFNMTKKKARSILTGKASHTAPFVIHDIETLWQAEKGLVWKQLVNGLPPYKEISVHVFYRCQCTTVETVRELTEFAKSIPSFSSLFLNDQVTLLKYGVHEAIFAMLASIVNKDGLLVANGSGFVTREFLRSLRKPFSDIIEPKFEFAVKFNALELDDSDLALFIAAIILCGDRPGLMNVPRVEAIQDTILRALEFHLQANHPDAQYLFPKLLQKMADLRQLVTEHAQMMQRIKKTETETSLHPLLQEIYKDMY
row,SMILES,outcome
1,C#CC(C)N(C)C(=O)Nc1ccc(Cl)cc1 (centres undefined),inactive
2,CC(C)(C)OC(=O)c1ccc(O)cc1,inactive
3,CCN(C)C(=O)Oc1cccc([C@H](C)N(C)C)c1,inactive
4,CC(=O)c1ccc2c(c1)Cc1ccccc1-2,inactive
5,CCN1CCc2nc(N)oc2CC1,inactive
6,COc1nccnc1NS(=O)(=O)c1ccc(N)cc1,inactive
7,BrCCCCCBr,inactive
8,c1ccc2c(c1)ccc1c3ccccc3ccc21,inactive
9,CCC(C=O)CC,inactive
10,CN(CCOc1ccc(NS(C)(=O)=O)cc1)CCc1ccc(NS(C)(=O)=O)cc1,inactive
11,O=C1c2ccccc2C(=O)N1CCl,inactive
12,CN(C)CCOCCO,inactive
13,CCOC(=O)CC(=O)c1ccccc1,inactive
14,O=C(O)c1ccc(Cl)cc1Cl,inactive
15,CN(C)c1ccc(C=O)cc1,inactive
16,CCOc1cc(NC(C)=O)ccc1C(=O)OC,inactive
17,CC(=C(CCOC(=O)C(C)C)SSC(CCOC(=O)C(C)C)=C(C)N(C=O)Cc1cnc(C)nc1N)N(C=O)Cc1cnc(C)nc1N,inactive
18,C[C@@H](Oc1ccc(CNC(=O)c2cccnc2Oc2ccc3c(c2)OCO3)c(F)c1)C(=O)O,inactive
19,O=C(NCCN1CCOCC1)c1ccc(Cl)cc1,inactive
20,N[C@@H](COP(=O)(O)O)C(=O)O,inactive
21,COCCOCCOCCOCCO,inactive
22,CCCCCCCC/C=C\CCCCCCCC(=O)OCCCC,inactive
23,Cc1ccsc1/C=C/C1=NCCCN1C,inactive
24,CNC(=O)[C@H]1O[C@@H](n2cnc3c(NCc4cc(Cl)ccc4OCc4cc(C)no4)ncnc32)[C@H](O)[C@@H]1N,inactive
